Measurements from PubChem BioAssay (NCI).
About 83,000 compounds went through this panel and 20% of them were active in at least one assay; those are over-represented in the sample as a whole.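 Single-dose data. Exposure time 48 hours. Values below 10 considered active.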 Values without a mark were called inactive. Calls of active or inactive are those of the source.

Assays:
Test in all cases: NCI-60 one-dose screen, 48 h (100 = growth as untreated, 0 = no growth, -100 = all killed)
Conditions in all cases: 10 µM unless noted
NCI-H23 lung = tested on: NCI-H23 lung
NCI-H226 lung = tested on: NCI-H226 lung
NCI-H322M lung = tested on: NCI-H322M lung
HOP-62 NSCLC = tested on: HOP-62 NSCLC
NCI-H460 lung = tested on: NCI-H460 lung
HOP-92 NSCLC = tested on: HOP-92 NSCLC
NCI-H522 lung = tested on: NCI-H522 lung
A549/ATCC NSCLC = tested on: A549/ATCC NSCLC
786-0 renal = tested on: 786-0 renal
COLO 205 colon = tested on: COLO 205 colon
DU-145 prostate = tested on: DU-145 prostate
K-562 leukemia = tested on: K-562 leukemia
MALME-3M melanoma = tested on: MALME-3M melanoma
MDA-MB-231 breast = tested on: MDA-MB-231 breast
RXF 393 renal = tested on: RXF 393 renal
SF-268 CNS = tested on: SF-268 CNS
SF-295 CNS = tested on: SF-295 CNS
SF-539 CNS = tested on: SF-539 CNS
UACC-257 melanoma = tested on: UACC-257 melanoma
M14 melanoma = tested on: M14 melanoma

| SMILES | growth (NCI-H23 lung) | growth (NCI-H226 lung) | growth (NCI-H322M lung) | growth (HOP-62 NSCLC) | growth (NCI-H460 lung) | growth (HOP-92 NSCLC) | growth (NCI-H522 lung) | growth (A549/ATCC NSCLC) | growth (786-0 renal) | growth (COLO 205 colon) | growth (DU-145 prostate) | growth (K-562 leukemia) | growth (MALME-3M melanoma) | growth (MDA-MB-231 breast) | growth (RXF 393 renal) | growth (SF-268 CNS) | growth (SF-295 CNS) | growth (SF-539 CNS) | growth (UACC-257 melanoma) | growth (M14 melanoma) |
| --- | --- | --- | --- | --- | --- | --- | --- | --- | --- | --- | --- | --- | --- | --- | --- | --- | --- | --- | --- | --- |
| CC(=O)C(c1c(O)c2ccccc2oc1=O)c1cc(=O)oc2c1ccc1ccccc12 (stereo not given) | 100% | 90.7% | 106% | 90.9% | 102% | 65.4% | 96.2% | 97% | 96.3% | 112% | 115% | 96.7% | 98.7% | 89.8% | 97% | 103% | 96.3% | 92.7% | 102% | 102% |
| COC(=O)[C@@H](C[C@H](Cc1ccccc1)NC(=O)c1csc([C@@H](C[C@H](C(C)C)N(C)C(=O)[C@@H](NC(=O)[C@H]2CCCCN2C)C(C)C)OC(C)=O)n1)NC(=O)OCc1ccccc1 | 35.1% [9.5 µM] | -36.8% [9.5 µM] (active) | 43.1% [9.5 µM] | 12.1% [9.5 µM] | 5.31% [9.5 µM] (active) | 25.7% [9.5 µM] | -45.5% [9.5 µM] (active) | 14.1% [9.5 µM] | 15.8% [9.5 µM] | -65.4% [9.5 µM] (active) | -3.78% [9.5 µM] (active) | 2.99% [9.5 µM] (active) | -42.5% [9.5 µM] (active) | 18.6% [9.5 µM] | 39.8% [9.5 µM] | 15.2% [9.5 µM] | 3.92% [9.5 µM] (active) | -19.1% [9.5 µM] (active) | 6.49% [9.5 µM] (active) | -41.7% [9.5 µM] (active) |
| CC(=O)O[C@H](C[C@H](C(C)C)N(C)C(=O)[C@@H](NC(=O)[C@H]1CCCCN1C)C(C)C)c1cccc(C(=O)N[C@@H](Cc2ccccc2)C[C@H](C)C(=O)O)n1 | 32.6% | 61.6% | 40.7% | 23% | 4.27% (active) | 54.5% | -12.7% (active) | 8.55% (active) | 13.6% | -64% (active) | 0.44% (active) | 7.66% (active) | 74.3% | 11.8% | 34.5% | 23.1% | 5.65% (active) | -2.97% (active) | 48.4% | 1.68% (active) |
| CC(=O)Oc1ccccc1C(=O)NCCC[Se]C#N | -13.8% (active) | -22.8% (active) | 2.65% (active) | -38.8% (active) | 1.89% (active) | -18.5% (active) | 65.2% | 28.2% | 104% | 112% | -32.9% (active) | 30.2% | -24.5% (active) | -38.5% (active) | -7.78% (active) | -22.3% (active) | -15.7% (active) | -72.1% (active) | 42.1% | -13.1% (active) |
| CC(C)(C)N1CC1C#N (stereo not given) | 99.5% | 103% | 96.3% | 105% | 105% | 105% | 96% | 105% | 98.6% | 98.7% | 105% | 99% | 103% | 96.3% | 107% | 101% | 91.4% | 103% | 105% | 110% |
| C[N+](C)(C)Cc1cc(Cl)ccc1O | 97.7% | 98.6% | 87.3% | 101% | 110% | 93.2% | 80.6% | 94.6% | 100% | 107% | 108% | 99.9% | 93.2% | 109% | 110% | 106% | 108% | 102% | 96.5% | 94.8% |
| CC(C)(NC(=O)O[C@@H]1CN2CCC1CC2)c1csc(-c2ccc(F)cc2)n1 | 96.3% | 89.9% | 98.9% | 99.4% | 101% | 98% | 95.4% | 101% | 99.3% | 111% | 112% | 94.5% | 97.1% | 102% | 105% | 88.7% | 101% | 95.3% | 102% | 84.9% |
| CCOC(=O)CCN(C)C1=Nc2ccc(Cl)cc2C(c2ccccc2)=[N+]([O-])C1 | 101% | 104% | 98.4% | 96.6% | 106% | 98.6% | 70.9% | 100% | 117% | 129% | 106% | 96.8% | 101% | 97.9% | 105% | 99.6% | 102% | 107% | 105% | 113% |
| CN[C@]1(c2ccccc2Cl)CCCC[C@H]1NCCCN1CCN(C)CC1 | 109% | 94.5% | 106% | 93.8% | 110% | 79.1% | 93.9% | 98.5% | 92.2% | 108% | 108% | 90.3% | 104% | 94.2% | 97.4% | 94.1% | 102% | 94.8% | 102% | 98.9% |
| COc1ccc(/C=C\c2cc(OC)c(OC)c(OC)c2)c(NS(=O)(=O)c2ccc(F)cc2)c1O | 27.4% | 35.1% | 53.6% | 71.3% | 5.54% (active) | 43.3% | -18.6% (active) | 23.9% | 18.4% | 0.893% (active) | -19.1% (active) | 18.3% | 94.3% | 8.05% (active) | 23.5% | 15.1% | 4.99% (active) | 2.76% (active) | 66.5% | 6.43% (active) |
| O=C(O)c1c(Cl)n(Cc2ccc(O)cc2)c2ccc(O)cc12 | 113% | 97.2% | 96.3% | 93.7% | 106% | 65% | 83.4% | 103% | 108% | 110% | 111% | 112% | 106% | 102% | 46.6% | 101% | 101% | 98.8% | 101% | 98% |
| CC(C)[C@@H]1NC(=O)[C@]2(C)CSC(=N2)c2csc(n2)CNC(=O)C[C@@H](/C=C/CCS)OC1=O | 8.6% (active) | 0.257% (active) | 7.74% (active) | -1.73% (active) | 8.13% (active) | -21.5% (active) | -25.2% (active) | -15.1% (active) | 10.2% | -78.3% (active) | 8.24% (active) | 8.34% (active) | 21.4% | 12% | -57.7% (active) | 11.3% | 6.21% (active) | 21% | -42.5% (active) | 10.1% |
| C/C(=C\c1cc(C(F)(F)F)nn1CCNC(=O)OC(C)(C)C)[C@@H]1C[C@@H]2O[C@]2(C)CCC[C@H](C)[C@H](O)[C@@H](C)C(=O)C(C)(C)[C@@H](O)CC(=O)O1 | 59.2% | 77.4% | 72.3% | 78.8% | 30.5% | 66.4% | 63.5% | 54.3% | 67.8% | 30.6% | 63.2% | 31.9% | 70% | 58.8% | 53.2% | 60.4% | 75.5% | 57.5% | 83.5% | 50.1% |
| CNC(=O)Oc1ccc(C(C)(C)C)cc1OC(=O)NC | 100% | 93.6% | 112% | 88.7% | 102% | 95.2% | 84.8% | 90.5% | 89.4% | 87% | 105% | 97.6% | 104% | 105% | 108% | 105% | 98.6% | 103% | 92% | 93.3% |
